# From PubChem BioAssay AID1347138 (National Center for Advancing Translational Sciences (NCATS), 2019)
# The other results are listed elsewhere or left out. Inconclusive results are not listed. Unmarked numbers belong to inactive results. The source made the active and inactive calls. Calls follow the shape of the dose curve; as a rule, active = well fitted inhibition curve with a large enough effect; inconclusive = small, poorly fitted or top-dose-only effect; inactive = no such curve, though single readings can be large or run the other way.
# Test: qHTS of pediatric cancer cell lines to identify multiple opportunities for drug repurposing: Orthogonal 3D caspase screen for TC32 cells
# Conditions: TC32 3D spheroids, caspase-3/7 fluorescence imaging, 24 h; series mostly up to 30.7 µM; caspase activation, negative = activation: at the top concentration
# Text: Drug repurposing or repositioning has been offered as a strategy for drug development in oncology programs. This approach has special potential for childhood cancers and other rare or orphan diseases, where the expected return on new drug development has been a disincentive to pharmaceuticals. […] In this project we exploit the poly-pharmacology of drugs to discover new indications via phenotypic screening of a panel of 19 well-characterized cell lines derived from solid tumors seen in children and adolescents. The goal is to identify approved drugs with previously unrecognized anticancer properties that has the potential to reveal new mechanisms and biological processes involved in carcinogenesis or drug resistance. We employed a titration-based paradigm (quantitative high-throughput screening or qHTS), where all compounds were tested at multiple concentrations for their effect on cell viability. Concentration-response curves (CRCs) were derived directly from the primary screen, and both potency and efficacy values were used to identify compounds with robust bioactivity profiles. […] These two assays will be used to validate active compounds and assess the correlation of compound's potency in 2D vs 3D cultures on selected cell lines. Assay Submitter: Nathalia J. Martinez, National Center for Advancing Translational Sciences, National Institutes of Health, Rockville, MD, USA; email: natalia.martinez@nih.gov Shen, M et al. Quantitative high-throughput phenotypic screening of pediatric cancer cell lines identifies multiple opportunities for drug repurposing. Oncotarget 2017 Dec 19;9(4):4758-4772. PMID 29435139.
# The cells were obtained from University of North Carolina (UNC), Pediatric Preclinical Testing Program (PPT), and Coriell Institute (CI). qHTS apoptosis assay in 3D cultures: For the apoptosis assay, cells were assayed in phenol red-free growth media at a density of 1,000 cells/well. Thirty microliters of cells were dispensed into 384-well, ULA, round bottom plates (Corning) using a Multidrop dispenser. Plates were spun down at 1,000 rpm for 1 min and incubated at 37 C, 5% CO2, under a humidified atmosphere for 24 hours to allow spheroid formation. Ninety-two nanoliter of compounds and controls were subsequently transferred via GNF Pintool. Plates were sealed using a breathable seal (Diversified Biotech, Dedham, MA) and incubated for 24 hours at 37C before addition of CellEvent Caspase-3/7 green detection reagent (TheremoFisher Scientific). Staurosporine at final concentrations of 3 µM was used as positive control. Spheroids were imaged using bright-field and green (EX: […]) filters and analyzed with the Celigo Tumorsphere 1+2 application software. Spheroids were first identified using bright-field segmentation, and the average fluorescent intensity of the green channel was used to quantify caspase activation as percent activity based on neutral control DMSO and positive control.
SMILES,"caspase activation, negative = activation [%]",Potency
C=C1C(=CC=C2CCC[C@]3(C)[C@@H]([C@H](C)C=C[C@H](C)C(C)C)CC[C@@H]23)C[C@@H](O)C[C@@H]1O,-7.49,
CC(NCc1ccc2c(c1)nc(NC(=O)c1ccc(-c3cn[nH]c3)s1)n2CC(C)(C)O)C(C)(C)C (stereo unspecified),,1.44 µM (active)
CC[C@]1(O)C[C@@H]2CN(CCc3c([nH]c4ccccc34)[C@@](C(=O)OC)(c3cc4c(cc3OC)N(C)[C@H]3[C@@](O)(C(=O)OC)[C@H](OC(C)=O)[C@]5(CC)C=CCN6CC[C@]43[C@@H]65)C2)C1,,0.0722 µM (active)
COc1c(C)c2c(c(O)c1C/C=C(\C)CCC(=O)O)C(=O)OC2,3.92,
CC1(C)O[C@@H]2C[C@@H]3[C@H]4C[C@@H](F)C5=CC(=O)C=C[C@]5(C)[C@@]4(F)[C@@H](O)C[C@]3(C)[C@]2(C(=O)CO)O1,-3.8,
COC(=O)Nc1nc2ccc(Sc3ccccc3)cc2[nH]1,,11.4 µM (active)
